D2 antag – HTS Assay for Allosteric Antagonists of the Human D2 Dopamine Receptor: Primary Screen for Antagonists; D(2) dopamine receptor (Homo sapiens), P14416; HEK293 TREx D2 cells, calcium flux, dopamine EC80; inhibition, % at 10 µM; 340,000 tested, 2% active; in the data active = inhibition above about 30%; inactive = below that, where a call was filed; also: 0% is about no effect
Target sequence (P14416 whole entry, looked up): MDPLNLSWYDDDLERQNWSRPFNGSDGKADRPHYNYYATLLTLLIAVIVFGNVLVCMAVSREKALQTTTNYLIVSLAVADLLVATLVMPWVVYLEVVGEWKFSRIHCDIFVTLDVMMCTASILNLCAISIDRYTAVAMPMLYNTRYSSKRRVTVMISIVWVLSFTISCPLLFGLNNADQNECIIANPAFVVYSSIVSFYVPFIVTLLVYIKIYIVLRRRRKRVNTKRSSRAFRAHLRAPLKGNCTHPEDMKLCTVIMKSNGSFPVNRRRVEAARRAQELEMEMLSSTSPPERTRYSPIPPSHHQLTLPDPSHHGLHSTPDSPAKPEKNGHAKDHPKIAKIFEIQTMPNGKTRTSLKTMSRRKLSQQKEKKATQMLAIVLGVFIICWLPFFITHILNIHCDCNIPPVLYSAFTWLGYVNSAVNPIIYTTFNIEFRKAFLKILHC
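Measurement of antagonist activity uses fluorescent calcium dye in inducible HEK293 T-REx D2 cells: 10 s baseline, compound addition with 180 s read, EC80 dopamine addition with a further 180 s read.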
D2 ag-1 – Beta-Arrestin HTS for Positive Allosteric Modulators of the Human D2 Dopamine Receptor: Agonists | D(2) dopamine receptor (Homo sapiens), P14416 | activation, % (test concentration not listed) | DiscoveRx PathHunter D2 beta-arrestin, luminescence, 90 min; 100% = 57 uM dopamine signal | 360,000 tested, 0.084% active; in the data active = activation above about 40%; inconclusive = between about 15% and that limit
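Agonist mode: compounds alone added to overnight-plated D2 PathHunter cells for 90 min at 37 C, with 57 uM final dopamine (EC100) defining full response. Beta-arrestin recruitment detected by chemiluminescent reagent, read after 1 h at ambient temperature.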
D2 PAM-1 – Beta-Arrestin HTS for Positive Allosteric Modulators of the Human D2 Dopamine Receptor: Potentiators; D(2) dopamine receptor (Homo sapiens), P14416; DiscoveRx D2 beta-arrestin cells, luminescence, 90 min; 100% = 57 uM dopamine signal; potentiation, % (concentration not given with the values); 360,000 tested, 0.23% active; AID 624464, 2012; in the data active = potentiation above about 50%; inconclusive = mostly about 30% to 49%
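PathHunter beta-arrestin assay in DiscoveRx D2 cells. Compounds were added with an EC20 of dopamine (50 nM final) for 90 min at 37 deg C. Luminescence was read 1 h after detection reagent, with 57 uM dopamine as the EC100 control.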
D2 PAM-2 – HTS Assay for Positive Allosteric Modulators of the Human D2 Dopamine Receptor: Primary Screen for Potentiators; D(2) dopamine receptor (Homo sapiens), P14416; HEK293 T-REx D2, calcium flux, EC20 dopamine potentiation; potentiation, % at 10 µM; 340,000 tested, 0.34% active; AID 485347, 2010;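 active = potentiation over 3 SD above the plate norm, cut at about 30% in these data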; also: 0% is about no effect
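Potentiation of an EC20 dopamine calcium response is measured in a force-coupled, tetracycline-inducible Hek293 Trex D2 line. Compound-only kinetic reads over 180 s flag agonists before dopamine addition.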
D2 ag-2 – HTS Assay for Allosteric Agonists of the Human D2 Dopamine Receptor: Primary Screen for Agonists. D(2) dopamine receptor (Homo sapiens), P14416. HEK293 T-REx D2 cells, calcium flux agonist mode. activation, % at 2 µM. 340,000 tested, 0.53% active;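 active = activation over 3 SD above normal in the single-dose calcium agonist read, cut at about 30% in these data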; also: 0% is about no effect
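Agonism is scored from calcium flux in a force-coupled, inducible HEK293 cell line expressing D2, read kinetically for 180 s after compound addition against dopamine controls.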
* = called active by the depositor; ? = inconclusive; nt = not tested or not shown. In the library only some 2.4% were active in any assay of this set; here they are far more common.

SMILES | D2 antag | D2 ag-1 | D2 PAM-1 | D2 PAM-2 | D2 ag-2
CCOC(=O)C(=NCCCN(C)C)NNc1ccc(Br)cc1 | -1 | 5 | -11 | 2 | 0
Brc1ccccc1OCCCCCN1CCCC1 | -24 | nt | nt | -22 | -1
CCN1/C(=C/C=C/c2oc3ccc4ccccc4c3[n+]2CC)Oc2ccc3ccccc3c21 | 7 | 3 | 0 | -4 | 45*
COc1ccc(S(=O)(=O)NCc2cccnc2)cc1Br | -5 | 11 | 60* | 4 | 1
O=C(NCCc1ccccc1)C1(c2cccs2)CCOCC1 | nt | nt | nt | -3 | 0
COc1cc(C(=O)NC2CCN(Cc3ccccc3)CC2)cc(Cl)c1OC | 89* | -1 | -26 | -24 | 0
COc1ccc(C)cc1NC(=O)COc1cc(=O)n(C)c2ccccc12 | nt | nt | nt | 1 | 0
COc1ccccc1C(=O)N1c2ccccc2C(C)(c2ccc(Cl)cc2)CC1(C)C (stereo unspecified) | nt | nt | nt | 4 | 0
Cc1ccc2c(c1)c1c(c(=O)n(-c3cccc(Cl)c3)c(=O)n1CC(=O)Nc1c(C)cccc1C)n2C | nt | nt | nt | -7 | 0
CCN(CC)CCOC(=O)c1ccc(NC(=O)CCCN2C(=O)/C(=C/c3cccs3)SC2=S)cc1 | 49* | -2 | -43 | -26 | -1
COc1ccc(-c2noc(-c3ccc(NCc4ccco4)c([N+](=O)[O-])c3)n2)cc1OC | nt | nt | nt | 1 | 6
N/C(Cc1ccc([N+](=O)[O-])cc1)=N\OC(=O)Cc1ccc(Cl)cc1 | 10 | 3 | 26 | -9 | -1
COc1ccc(Cl)cc1NC(=O)CN(C)C(=O)c1cc2c(F)cccc2s1 | 31* | 6 | -8 | -12 | 1
COc1ccc(/C(N)=N/OC(=O)c2ccc([N+](=O)[O-])c(C)c2)cc1OC | -11 | 2 | -5 | -4 | 0
CCOC(=O)CNC(=O)c1cn(CC(C)C)c(=O)c2cc(OC)c(OC)cc12 | 31* | 0 | -10 | -3 | 0
CCCSc1nnc2n(C)c(=O)c3c4c(sc3n12)CCC4 | 40* | -6 | 11 | 13 | 4
Cc1cccc(CCNC(=O)c2sc3nc4n(c(=O)c3c2C)CCCC4)c1 | nt | nt | nt | nt | 4
COCCn1c(SCC(=O)Nc2ccccc2OC)nc2ccccc21 | 35* | -5 | 0 | 11 | 1
O=C(Nc1ccc(Cl)c(C(F)(F)F)c1)NC1CC2CCCC(C1)N2Cc1ccccc1 (stereo unspecified) | 48* | -3 | -9 | nt | 1
CCCCCc1cc(=O)oc2c(C(CCN3CCN(c4ccccc4)CC3)c3ccc4c(c3)OCO4)c(OC)cc(OC)c12 (stereo unspecified) | 50* | 14 | 2 | -9 | 17
CCOC(=O)C1CCN(C(c2ccccc2OC)c2c(O)cc(C)n(CCOC)c2=O)CC1 (stereo unspecified) | nt | nt | nt | 9 | 0
COc1ccc(NC2=CC(=O)CC(c3ccccc3)C2)c(OC)c1 (stereo unspecified) | 31* | -1 | -3 | -5 | -1
Cc1ccc(N2CC(C(=O)OCC(=O)Nc3cc(C)on3)CC2=O)c(C)c1 (stereo unspecified) | -5 | -3 | -13 | -5 | 0
COc1ccc(CCNC(=O)C2CC(=O)N(C3CCCCCCC3)C2)cc1OC (stereo unspecified) | 93* | -3 | 0 | -23 | 0
CCc1ccccc1N(C)C(=O)Cn1cnc2sc(C)c(S(=O)(=O)N3CCN(c4ncccn4)CC3)c2c1=O | nt | nt | nt | -2 | nt
COc1ccc(C(CNC(=O)COc2ccc(C)cc2)N2CCCCC2)cc1 (stereo unspecified) | nt | nt | nt | -26 | -1
O=C(Cn1nc(C(F)(F)F)c2c1CCCC2)Nc1ccc2c(c1)OCO2 | -6 | -4 | -12 | 32* | 1
CCOc1ccc(NC(=O)C2CC(=O)OC2c2ccccc2)cc1 (stereo unspecified) | -10 | 10 | -5 | 1 | 0
